Assays:
Experiment in all cases: DAPPL (digital affinity profiling via proximity ligation, sequencing); 10 mM Tris-HCl pH 7.5, 50 mM NaCl, 1 mM DTT, 4% glycerol, room temperature, 30 min; GST-TFs on glutathione beads, 16-mer random dsDNA library, 0.1% formaldehyde crosslink after washing; high values mean tight binding
Conditions in all cases: protein: recombinant; tags: N-terminal GST; dsDNA, one strand shown
ELK1 = target: T1, ELK1 (Homo sapiens, UniProt P19419 1-428)
T1 sequence: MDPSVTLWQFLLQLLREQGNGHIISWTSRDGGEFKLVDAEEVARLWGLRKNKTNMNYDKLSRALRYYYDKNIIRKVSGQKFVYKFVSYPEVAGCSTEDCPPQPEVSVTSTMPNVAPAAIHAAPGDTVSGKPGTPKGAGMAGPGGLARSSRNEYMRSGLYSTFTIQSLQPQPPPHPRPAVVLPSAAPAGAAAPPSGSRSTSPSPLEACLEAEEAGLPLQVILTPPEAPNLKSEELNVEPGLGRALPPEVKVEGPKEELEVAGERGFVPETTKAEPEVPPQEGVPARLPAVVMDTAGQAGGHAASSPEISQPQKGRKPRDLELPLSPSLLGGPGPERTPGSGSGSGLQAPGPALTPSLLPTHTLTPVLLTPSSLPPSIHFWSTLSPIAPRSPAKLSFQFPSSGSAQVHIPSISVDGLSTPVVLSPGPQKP
Procedure, shortened: (§1)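 Pools were built from human transcription factors expressed in yeast as GST fusions, captured on glutathione beads and DNA-barcoded, along with a tag-only sample. Incubation with 200 nmole of a 16-mer random double-stranded DNA library lasted 30 min at room temperature in Tris/NaCl/DTT/glycerol buffer, and was followed by washing, 0.1% formaldehyde crosslinking, proximity ligation, PCR amplification and Illumina NextSeq500 sequencing. Binding signal is the quotient of each hexamer's read frequency for a factor and its frequency for the tag-only sample.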

GABPA = target: T2, GABPA (Homo sapiens, UniProt Q06546 1-454)
T2 sequence: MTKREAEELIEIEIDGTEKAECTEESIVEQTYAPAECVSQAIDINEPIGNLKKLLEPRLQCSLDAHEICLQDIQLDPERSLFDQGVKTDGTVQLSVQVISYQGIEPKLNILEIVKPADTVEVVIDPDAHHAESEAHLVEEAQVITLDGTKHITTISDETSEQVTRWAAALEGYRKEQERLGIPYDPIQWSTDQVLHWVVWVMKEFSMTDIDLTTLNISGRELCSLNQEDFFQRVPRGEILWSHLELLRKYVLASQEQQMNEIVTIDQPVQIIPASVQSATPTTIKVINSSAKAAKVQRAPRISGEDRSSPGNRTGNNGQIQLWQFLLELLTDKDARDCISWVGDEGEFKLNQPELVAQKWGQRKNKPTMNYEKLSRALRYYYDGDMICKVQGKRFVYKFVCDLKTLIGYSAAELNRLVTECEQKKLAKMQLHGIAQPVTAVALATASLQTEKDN
Procedure, shortened: as §1

ERG = target: T3, ERG (Homo sapiens, UniProt P11308 1-479)
T3 sequence: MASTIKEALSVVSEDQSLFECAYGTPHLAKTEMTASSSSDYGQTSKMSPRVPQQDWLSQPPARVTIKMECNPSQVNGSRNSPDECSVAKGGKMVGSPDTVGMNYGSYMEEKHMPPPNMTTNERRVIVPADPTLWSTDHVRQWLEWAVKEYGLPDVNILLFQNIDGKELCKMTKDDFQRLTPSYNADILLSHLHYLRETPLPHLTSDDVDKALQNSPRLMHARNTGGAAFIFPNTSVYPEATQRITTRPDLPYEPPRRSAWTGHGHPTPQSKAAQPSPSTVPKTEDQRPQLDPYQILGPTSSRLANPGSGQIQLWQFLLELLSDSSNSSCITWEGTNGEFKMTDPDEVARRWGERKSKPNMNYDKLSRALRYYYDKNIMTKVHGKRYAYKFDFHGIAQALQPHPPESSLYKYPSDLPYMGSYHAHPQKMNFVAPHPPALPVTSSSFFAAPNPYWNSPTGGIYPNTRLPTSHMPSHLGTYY
Procedure, shortened: as §1

ELF1 = ELF1 (Homo sapiens, UniProt P32519 1-619)
Sequence of ELF1 (P32519 whole entry): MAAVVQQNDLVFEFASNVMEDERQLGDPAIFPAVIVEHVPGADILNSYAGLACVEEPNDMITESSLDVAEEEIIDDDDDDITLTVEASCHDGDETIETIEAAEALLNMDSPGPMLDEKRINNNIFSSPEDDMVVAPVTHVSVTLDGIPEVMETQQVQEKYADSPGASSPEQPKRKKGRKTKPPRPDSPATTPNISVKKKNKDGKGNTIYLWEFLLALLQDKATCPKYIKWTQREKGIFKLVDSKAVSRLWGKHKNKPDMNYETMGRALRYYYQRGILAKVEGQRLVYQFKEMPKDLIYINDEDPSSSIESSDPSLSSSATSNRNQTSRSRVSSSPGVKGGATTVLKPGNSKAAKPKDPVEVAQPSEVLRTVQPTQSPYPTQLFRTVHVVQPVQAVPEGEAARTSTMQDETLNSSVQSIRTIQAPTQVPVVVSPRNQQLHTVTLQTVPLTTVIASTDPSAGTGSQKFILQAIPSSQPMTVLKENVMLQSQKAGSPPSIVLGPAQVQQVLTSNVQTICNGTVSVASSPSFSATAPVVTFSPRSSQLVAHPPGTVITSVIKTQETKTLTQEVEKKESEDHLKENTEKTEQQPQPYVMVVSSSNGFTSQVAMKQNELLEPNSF
Procedure, shortened: as §1

EHF = target: T4, EHF (Homo sapiens, UniProt Q9NZC4 1-300)
T4 sequence: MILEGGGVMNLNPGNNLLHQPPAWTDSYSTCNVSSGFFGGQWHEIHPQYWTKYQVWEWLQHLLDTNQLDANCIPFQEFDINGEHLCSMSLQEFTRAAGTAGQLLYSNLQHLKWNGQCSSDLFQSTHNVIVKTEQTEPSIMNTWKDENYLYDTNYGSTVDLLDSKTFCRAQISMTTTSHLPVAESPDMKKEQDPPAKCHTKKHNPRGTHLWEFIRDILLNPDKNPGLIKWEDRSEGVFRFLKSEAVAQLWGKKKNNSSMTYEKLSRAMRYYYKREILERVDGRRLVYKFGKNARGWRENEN
Procedure, shortened: as §1

SPIB = SPIB (Homo sapiens, UniProt Q01892 1-262)
Sequence of SPIB (Q01892 whole entry): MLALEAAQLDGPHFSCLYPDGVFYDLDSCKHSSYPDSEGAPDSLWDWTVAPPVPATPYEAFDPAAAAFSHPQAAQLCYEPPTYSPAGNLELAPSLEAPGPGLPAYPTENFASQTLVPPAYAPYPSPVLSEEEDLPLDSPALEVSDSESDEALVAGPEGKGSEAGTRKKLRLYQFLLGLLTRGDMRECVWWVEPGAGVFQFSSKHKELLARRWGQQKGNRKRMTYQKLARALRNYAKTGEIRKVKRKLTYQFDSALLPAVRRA
Procedure, shortened: as §1

FEV = target: T5, FEV (Homo sapiens, UniProt Q99581 1-238)
T5 sequence: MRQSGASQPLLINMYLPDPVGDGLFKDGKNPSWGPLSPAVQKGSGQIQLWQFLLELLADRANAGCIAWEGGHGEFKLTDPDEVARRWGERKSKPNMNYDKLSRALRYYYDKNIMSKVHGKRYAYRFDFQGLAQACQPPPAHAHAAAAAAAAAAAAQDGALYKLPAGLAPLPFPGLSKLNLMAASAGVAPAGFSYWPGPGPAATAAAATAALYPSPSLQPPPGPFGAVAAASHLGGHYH
Procedure, shortened: as §1

ETV5 = ETV5 (Homo sapiens, UniProt P41161 1-510)
Sequence of ETV5 (P41161 whole entry): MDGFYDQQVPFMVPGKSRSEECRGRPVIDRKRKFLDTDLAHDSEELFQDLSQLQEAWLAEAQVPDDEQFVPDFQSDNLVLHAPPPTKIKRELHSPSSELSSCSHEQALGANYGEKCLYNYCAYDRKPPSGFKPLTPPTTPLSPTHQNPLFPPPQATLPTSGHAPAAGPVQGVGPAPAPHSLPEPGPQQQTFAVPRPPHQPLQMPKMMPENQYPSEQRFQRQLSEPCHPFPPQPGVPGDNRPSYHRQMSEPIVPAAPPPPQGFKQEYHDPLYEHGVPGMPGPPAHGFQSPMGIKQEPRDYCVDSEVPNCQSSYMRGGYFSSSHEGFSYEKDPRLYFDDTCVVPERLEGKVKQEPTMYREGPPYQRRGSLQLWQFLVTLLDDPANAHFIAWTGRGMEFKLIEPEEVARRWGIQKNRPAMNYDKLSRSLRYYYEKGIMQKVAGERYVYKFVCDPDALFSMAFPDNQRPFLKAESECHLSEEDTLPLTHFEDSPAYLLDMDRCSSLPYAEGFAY
Procedure, shortened: as §1

ELF4 = ELF4 (Homo sapiens, UniProt Q99607 1-663)
Sequence of ELF4 (Q99607 whole entry): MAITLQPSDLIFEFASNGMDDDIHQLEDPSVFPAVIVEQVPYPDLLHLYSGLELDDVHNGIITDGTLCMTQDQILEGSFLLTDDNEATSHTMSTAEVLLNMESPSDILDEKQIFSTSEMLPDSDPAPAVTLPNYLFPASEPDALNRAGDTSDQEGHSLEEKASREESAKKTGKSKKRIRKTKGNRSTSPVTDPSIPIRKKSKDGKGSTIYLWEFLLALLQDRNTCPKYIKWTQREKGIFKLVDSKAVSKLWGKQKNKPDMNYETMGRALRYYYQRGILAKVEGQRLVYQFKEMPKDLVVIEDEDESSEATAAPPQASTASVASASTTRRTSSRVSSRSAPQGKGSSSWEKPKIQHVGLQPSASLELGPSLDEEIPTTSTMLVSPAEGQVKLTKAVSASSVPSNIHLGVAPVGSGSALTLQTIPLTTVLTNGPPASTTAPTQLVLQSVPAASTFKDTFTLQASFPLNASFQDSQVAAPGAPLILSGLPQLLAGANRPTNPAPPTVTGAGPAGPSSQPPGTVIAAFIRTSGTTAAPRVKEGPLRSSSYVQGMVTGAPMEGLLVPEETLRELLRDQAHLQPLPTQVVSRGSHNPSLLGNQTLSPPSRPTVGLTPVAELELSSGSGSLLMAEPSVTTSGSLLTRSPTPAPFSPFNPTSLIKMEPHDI
Procedure, shortened: as §1

ELK4 = target: T6, ELK4 (Homo sapiens, UniProt P28324-2 1-405)
T6 sequence: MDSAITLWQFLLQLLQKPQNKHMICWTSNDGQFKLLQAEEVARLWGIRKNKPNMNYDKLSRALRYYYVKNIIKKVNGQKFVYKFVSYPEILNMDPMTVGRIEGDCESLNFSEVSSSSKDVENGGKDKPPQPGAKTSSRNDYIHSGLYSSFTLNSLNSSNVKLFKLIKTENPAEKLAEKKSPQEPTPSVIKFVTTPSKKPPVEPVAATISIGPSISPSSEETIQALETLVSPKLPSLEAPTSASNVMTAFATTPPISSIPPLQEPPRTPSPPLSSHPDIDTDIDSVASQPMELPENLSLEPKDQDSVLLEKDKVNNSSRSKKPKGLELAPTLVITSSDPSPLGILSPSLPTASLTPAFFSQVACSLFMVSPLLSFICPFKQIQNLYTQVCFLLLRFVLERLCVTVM
Procedure, shortened: as §1

In the case of GCCTGC, the binding signal (ELK1) was 1.13 fold enrichment (6-mer frequency, TF over GST control), the binding signal (GABPA) was 1.07 fold enrichment (6-mer frequency, TF over GST control) and the binding signal (ERG) was 1.03 fold enrichment (6-mer frequency, TF over GST control). The binding signal (ELF1) was 1.13 fold enrichment (6-mer frequency, TF over GST control), the binding signal (EHF) was 1.19 fold enrichment (6-mer frequency, TF over GST control) and the binding signal (SPIB) was 1.18 fold enrichment (6-mer frequency, TF over GST control). For the same sequence, the binding signal (FEV) was 1.11 fold enrichment (6-mer frequency, TF over GST control), the binding signal (ETV5) was 1.05 fold enrichment (6-mer frequency, TF over GST control) and the binding signal (ELF4) was 1.06 fold enrichment (6-mer frequency, TF over GST control). The binding signal (ELK4) was 1.18 fold enrichment (6-mer frequency, TF over GST control).

— paper PMC7862700, “An all-to-all approach to the identification of sequence-specific readers for epigenetic DNA modifications on cytosine”
